Growth data for 20 compounds are collected here from PubChem BioAssay (NCI).

Common to all, as to experiment: NCI-60 one-dose screen, 48 h (100 = growth as untreated, 0 = no growth, -100 = all killed)
What all share (conditions): 10 µM unless noted

Assay [1] has as its system HT29 colon.
Assay [2] relates to SNB-75 CNS.
The test system of assay [3] is SNB-19 CNS.
Assay [4] has as its system U251 CNS.
For assay [5], the system named is PC-3 prostate.
Assay [6] deals with SK-MEL-5 melanoma.
Assay [7] deals with UACC-62 melanoma.
Assay [8] relates to SK-MEL-28 melanoma.
Assay [9] has as its system LOX IMVI melanoma.

Each structure is given as a SMILES string. About 83,000 compounds went through this panel and 20% of them were active in at least one assay; those are over-represented in the sample as a whole.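 Single-dose data. Exposure time 48 hours. Values below 10 considered active.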 A number with no mark means an inactive call. Active and inactive are the calls of the source.

On to `C=C(C)[C@@H]1CC[C@]2(C=O)CC[C@]3(C)[C@H](CC[C@@H]4[C@@]5(C)C/C(=C/c6cccnc6)C(=O)C(C)(C)[C@@H]5CC[C@]43C)[C@@H]12`, for which the growth was 72% in [1]; 101% in assay [2]; 84.4% in [3]; 73.4% in [4]; 41.8% in assay [5]; 74.4% in assay [6]. Also, the growth was 61.5% in assay [7] and 93.3% in assay [8].

As for `COc1ccc2c3c(c4ccccc4cc13)C(=O)N(CCN(C)CCN)C2=O`, the growth in assay [1] is -65.2% (active); in assay [2], 8.84% (active); in assay [3], -36.9% (active); in [4], -86.3% (active); in [5], -63.2% (active); in assay [6], -98% (active). Besides, the growth in [9] was -84.8% (active).

In the case of `COc1ccc(C2CC(=O)c3c(nc4ccc(Cl)cc4c3N)C2)cc1` (centres undefined), the growth in [1] was 101%; in [2], 95.7%; in [3], 103%; in assay [4] it was 106%; in assay [5] it was 101%; in assay [6], 98.3%. Besides, the growth in assay [7] was 99.5%; in assay [8], 98.4%.

On to `CCC(=O)c1c(C)[nH]c(C)c1C`, for which the growth in assay [1] was 36.9%; in [2] it was 109%; in [3] it was 94%; in [4] it was 82.5%; in [5], 79.9%; in assay [6] it was 88.9%. Also, the growth was 95.7% in assay [7] and 134% in assay [8].

As for `COc1ccc2c(c1)C(Br)=C(CCO)C2c1ccccc1` (centres undefined), the growth in assay [1] was 41.8%; in assay [2], 57%; in assay [3], 57.7%; in assay [4], 55.8%; in [5] it was 54.5%; in assay [6], 96.5%. Besides, the values for the growth in assay [7] and in assay [8] were 60% and 69.5%, respectively.

As for `Cn1cc(-c2csc(-c3c[nH]c4ccc(F)cc34)n2)c2cccnc21`, the growth was 11.3% in assay [1]; 36.4% in [2]; 54.4% in [3]; 37.5% in assay [4]; 48% in assay [5]; 25.9% in [6]. Moreover, the results for the growth in assay [7] and in assay [8] were 39.6% and 57.4%, respectively.

With `O=c1[nH]c2c3ccncc3cc(-c3cccc(Cl)c3)c2c2cnccc12`, the growth was 28.1% in assay [1]; -21.8% (active) in assay [2]; 75.7% in assay [3]; 13.4% in [4]; 42.2% in assay [5]; 46.3% in assay [6]. Besides, the growth in assay [9] was 19.9%; in assay [8], 25%.

As for `COc1ccc2c(c1)c1nc3cc(C)c(C)cc3nc1n2CCN(C)C`, the growth is -1.79% (active) in assay [1]; 22.2% in [2]; 13.6% in [3]; -85.8% (active) in assay [4]; -14.4% (active) in assay [5]; 45.3% in assay [6]. The results for the growth in assay [7] and in assay [8] were 11% and 9.16% (active), respectively.

Regarding `Cc1ccc(S(=O)(=O)Nc2ccc(-c3cc(-c4cccc(F)c4)c(C#N)c(=O)[nH]3)cc2)cc1`, the growth in assay [1] was 54.6%; in [2], 85%; in assay [3], 84.3%; in assay [4] it was 71%; in [5], 68.8%; in [6], 82%. Also, the results for the growth in assay [7] and in [8] were 60.3% and 97.4%, respectively.

Regarding `O=C(O)c1cccc2c1C(=O)N(c1ccc3c(c1)Cc1ccccc1-3)C2=O`, the growth in [1] was 99.9%; in assay [2] it was 91.6%; in assay [3], 111%; in [4], 111%; in assay [5], 97.6%; in [6] it was 110%. Further, the growth in assay [7] is 112%; in assay [8], 110%.

With `C=CC(=O)N[C@H](Cc1ccc(-c2cc(Cl)cc(Cl)c2)cc1)[C@H](O)[C@@H](O)C(=O)O`, the growth in [1] is 81.5%; in [2], 87%; in assay [3] it was 99.5%; in assay [4], 80.2%; in assay [5], 63.9%; in assay [6], 91.6%. In addition, the growth in [9] is 95.6%; in assay [8], 106%.

As to `Nc1ccccc1NC(=O)c1ccc(CN2CCC/C(=C\c3ccccn3)C2=O)cc1`, the growth in [1] is 13.8%; in assay [2], 15.5%; in assay [3], 38.1%; in [4], 23.9%; in assay [5], 44%; in assay [6], -15.6% (active). For the same compound, the growth was -23.6% (active) in [7] and 16.3% in assay [8].

Take `Cc1ccc(-c2ccc(/C=C(\C#N)c3nc(-c4ccco4)cs3)o2)cc1`: the growth in [1] is 102%; in assay [2] it was 84.9%; in assay [3] it was 99.6%; in assay [4], 98.7%; in assay [5] it was 100%; in assay [6], 87.8%. In addition, the growth in assay [8] is 112%.

On to `C=C1C(=O)O[C@H]2[C@H]1CC/C(COC(=O)NCCc1c[nH]c3ccccc13)=C\CC[C@@]1(C)O[C@@H]21`, for which the growth was -39.8% (active) in assay [1]; 61.3% in assay [2]; 56.9% in [3]; 59.9% in assay [4]; 12.8% in assay [6]; -63.2% (active) in assay [9]. In addition, the growth in assay [8] was -17.6% (active).

Turning to `COc1ccc(C2NC(=O)Nc3ccccc32)c(OC)c1` (centres undefined), the growth in [1] is 108%; in [2], 68.7%; in assay [3] it was 99.1%; in [4] it was 99.7%; in assay [5], 82.2%; in assay [6] it was 96%. In addition, in [9], the growth was 103%.

As for `Cc1ccc(-c2nc([P+](c3ccccc3)(c3ccccc3)c3ccccc3)c(N3CCOCC3)o2)cc1`, the growth in [1] was -0.839% (active); in assay [2], 0.0247% (active); in assay [3], 11.5%; in [4], 12.4%; in assay [5], -18.8% (active); in assay [6], -95.5% (active). Also, the figures for the growth in [7] and in assay [8] were -29.4% (active) and 29.9%, respectively.

`CCc1ccccc1NC(=O)c1sc2nc3c(cc2c1N)CCCC3`: the growth in assay [1] is 13.5%; in [2], 12.3%; in assay [3], 37.6%; in assay [4], 27.8%; in [5] it was 52.9%; in assay [6] it was 34.8%. Moreover, the growth in assay [9] is 36.5%.

Take `Clc1ccc2[nH]cc(-c3nc(-c4c[nH]c5ncccc45)cs3)c2c1`: the growth in assay [1] is 16.1%; in assay [2], 56.8%; in assay [3], 65.1%; in [4], 34.6%; in assay [5], 39.2%; in assay [6], 64.9%. Besides, the growth is 44.2% in assay [7] and 85.9% in assay [8].

As to `COC(=O)[C@]12CC[C@@H](C)[C@H](C)[C@@H]1C1=CC[C@@H]3[C@@]4(C)C[C@@H](OC(C)=O)[C@H](O)[C@@](C)(CO)[C@@H]4[C@H](O)C[C@@]3(C)[C@]1(C)CC2`, the growth in [1] was -95.4% (active); in assay [2], -83.1% (active); in assay [4] it was -84.1% (active); in [5], -100% (active); in [6], -98.5% (active); in assay [9] it was -100% (active). The growth in assay [8] is -86% (active).

Regarding `C=C(C)[C@@H]1CC[C@]2(C(=O)N3CCN(C)CC3)CC[C@]3(C)[C@H](CC[C@@H]4[C@@]5(C)C/C(=C/c6ccc(C(F)(F)F)cc6)C(=O)C(C)(C)[C@@H]5CC[C@]43C)[C@@H]12`, the growth in assay [1] is 95.7%; in [2], 80.7%; in assay [3], 97.3%; in assay [4] it was 87.1%; in [5], 78.8%; in assay [6] it was 99.1%. In addition, the growth in [7] was 96.3%; in [8], 104%.
